What was measured:
Conditions in all cases: concentration: 1 μM, replicates: in singlicate; n = 1
CAMK4 = test system: CAMK4
CAMKK1 = test system: CAMKK1
CAMKK2 = test system: CAMKK2
CASK = test system: CASK
CDC2L1 = test system: T1, CDC2L1
T1 construct: gene CDK11B

CDC2L2 = test system: CDC2L2
CDC2L5 = test system: T2, CDC2L5
T2 construct: gene CDK13

CDK11 = test system: T3, CDK11
T3 construct: gene CDK19

CDK2 = test system: CDK2
CDK3 = test system: CDK3
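Also: KINOMEscan kinase panel screen.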

Structure (SMILES) | %Inh (CAMK4) [%] | %Inh (CAMKK1) [%] | %Inh (CAMKK2) [%] | %Inh (CASK) [%] | %Inh (CDC2L1) [%] | %Inh (CDC2L2) [%] | %Inh (CDC2L5) [%] | %Inh (CDK11) [%] | %Inh (CDK2) [%] | %Inh (CDK3) [%]
CS(=O)(=O)CCNCc1nc(-c2ccc3ncnc(Nc4ccc5c(cnn5Cc5ccccc5)c4)c3c2)cs1.Cl.Cl [GW569716] | 0 | 4 | 1 | 0 | 0 | 0 | 0 | 0 | 0 | 1
CNc1cc(-c2ccc3c(N)n[nH]c3c2)nc(N)n1 [GSK2224810] | 0 | 5 | 11 | 6 | 3 | 30 | 0 | 8 | 0 | 9
Cn1cncc1-c1cc2c(Nc3ccc(OCc4ccccc4)cc3)ncnc2cn1 [GW281179] | 0 | 3 | 32 | 20 | 0 | 17 | 0 | 47 | 0 | 7
COc1cccc(CNC(=O)NC2CCN(c3ccnc(Nc4ccc(F)cc4)n3)C2)c1 (centres unmarked) [GSK1379723] | 0 | 79 | 78 | 27 | 0 | 0 | 0 | 0 | 0 | 6
CC(=O)c1c(C)c2cnc(Nc3ccc(N4CCNCC4)cn3)nc2n(C2CCCC2)c1=O | 0 | 0 | 0 | 0 | 0 | 3 | 0 | 0 | 0 | 8
O=C(Nc1n[nH]c2cc(-c3ccsc3)ccc12)C1CC1 [SB-732932] | 0 | 9 | 0 | 23 | 13 | 3 | 47 | 5 | 57 | 38
COc1ccc(-c2coc3ccc(-c4nnc(C)o4)cc23)cc1 | 13 | 0 | 16 | 0 | 0 | 0 | 21 | 0 | 0 | 0
Cc1nccc(-c2c(-c3ccc(F)cc3)ncn2CCCN2CCOCC2)n1.Cl [SB-282975] | 6 | 9 | 0 | 21 | 100 | 23 | 5 | 11 | 37 | 26
COc1ccc(Nc2nccc(N3CCC(NC(=O)C(C)c4ccc(Cl)cc4)C3)n2)cc1 (centres unmarked) [GSK1379735] | 0 | 18 | 5 | 48 | 6 | 6 | 0 | 21 | 0 | 24
Cc1cccc2c(-c3ccncn3)c(-c3ccc(F)cc3)nn12 [GW515532] | 0 | 0 | 0 | 0 | 0 | 3 | 0 | 0 | 0 | 3
CS(=O)(=O)CCNCc1nc(-c2ccc3ncnc(Nc4ccc(OCc5ccccc5)c(Cl)c4)c3c2)cs1.Cl [GW582764] | 0 | 0 | 7 | 5 | 0 | 0 | 0 | 0 | 0 | 1
CNc1nc(-c2ccc3c(N)n[nH]c3c2)cc(N2C[C@@H](C(=O)Nc3ccccc3)CC[C@H]2C)n1 [GSK2298859] | 0 | 21 | 29 | 24 | 0 | 21 | 0 | 0 | 0 | 0
COc1ccc(Nc2nccc(N3CCC(NC(=O)c4cc5ccccc5s4)C3)n2)cc1 (centres unmarked) [GSK1379738] | 0 | 11 | 2 | 21 | 0 | 17 | 0 | 41 | 0 | 12
O=c1cc(N2CCOCC2)nc2n(Cc3cccc(Cl)c3Cl)c3ccccc3n12 [GSK2299009] | 9 | 27 | 29 | 10 | 0 | 11 | 0 | 94.4 | 0 | 29
Fc1ccc(-c2nc[nH]c2-c2ccncc2)cc1 [SB-217360] | 0 | 0 | 1 | 13 | 0 | 0 | 0 | 0 | 0 | 0
Cc1ccc(-c2nc(Nc3ccncc3)c3ccccc3n2)s1 [GSK189015] | 26 | 0 | 7 | 0 | 0 | 17 | 0 | 9 | 24 | 0
COc1ccc(CSc2nnc(-c3ccc4c(c3)CCO4)o2)cc1 | 0 | 1 | 15 | 0 | 0 | 0 | 90 | 0 | 0 | 0
